# Reference: PubChem BioAssay (Tox21)
# Results filed as inconclusive are left out. The source made the active and inactive calls. The call rests on the fitted dose curve; in most records, active means well fitted cell-killing curve with a large enough effect in the repeat runs; inconclusive means weak or mixed curves, or effect the other way; inactive means flat fitted curve, though single readings scatter.
# Experiment: qHTS RealTime-Glo MT Cell Viability Assay in HepG2 cells - 0 hour (AID 1224889); further: nearly all actives have a fitted effect of over 50% in size
# Details: RealTime-Glo luminescence; series mostly up to 76.8 µM; activity change, negative = cytotoxicity: at the top concentration
# Text: U.S. Tox21 Program National Center for Advancing Translational Sciences [NCATS] NIH Chemical Genomics Center [NCGC] U.S. Environmental Protection Agency [EPA] National Institutes of Environmental Health Sciences [NIEHS] National Toxicology Program [NTP] U.S. Food and Drug Administration [FDA] Tox21 Assay Overview: Measure of cell viability is critical in the cell-base assay. Analysis of cell viability is necessary for the characterization of cell responses to cytotoxic drugs and environmental stress. A RealTime-Glo MT Cell Viability Assay to monitor cell viability in real time of continues cell culture during 40 hours of compound treatment was used to screen Tox21 10K library compounds in HepG2 cells. The RealTime-Glo MT Cell Viability Assay is a nonlytic, homogeneous, bioluminescent method to measure cell viability in real time using a simple, plate-based method. The assay involves adding NanoLuc luciferase and a cell-permeant prosubstrate to cells in culture. Viable cells reduce the proprietary prosubstrate to generate a substrate for NanoLuc luciferase. This substrate diffuses from cells into the surrounding culture medium, where it is rapidly used by the NanoLuc Enzyme to produce a luminescent signal. The signal correlates with the number of viable cells, making the assay well suited for cytotoxicity studies.
# Tox21 Assay Protocol Summary: The mixture of HepG2 cell suspension and reagents were dispensed at 600cells/6 ul/well in 1536-well tissue culture treated black solid bottom plates using a Multidrop dispenser. After the assay plates were incubated at a 37 C/5% CO2 incubator for 5 hours, 23 nL of compounds dissolved in DMSO, positive and negative controls was transferred to the assay plate by a pintool work station. The plates were incubated at 37 C for 40 hours. The luminescence intensity were measured at 0h, 8h, 16h, 24h, 32h and 40h time points using ViewLux plate reader during compound treatment.
# On the % scale 0 is the no-effect control and ±100 the full control effect.
row,SMILES,"activity change, negative = cytotoxicity"
1,CCOC(=O)CC#N,2.25% (inactive)
2,CCNC(=O)/C=C/c1cccc(Br)c1,5.01% [at 35.3 µM] (inactive)
3,Cc1ccc2c(c1)c1c3n2CCNC3CCC1 (stereo not given),21.7% [at 35.3 µM] (inactive)
4,Cc1cccc(NC(=S)N(C)C)c1,-1.83% (inactive)
5,CN=C(NC#N)NCCSCc1csc(N=C(N)N)n1,0.42% [at 35.3 µM] (inactive)
6,NC(=O)NC(=O)Cc1ccccc1,6.76% [at 35.3 µM] (inactive)
7,NCCc1ccn[nH]1,1.36% [at 35.3 µM] (inactive)
8,CCCCC(CC)CNC(=O)CC(C)OC(=O)CCC(=O)O (stereo not given),-3.9% [at 35.3 µM] (inactive)
9,CCCCCCCCCCCCC1CO1 (stereo not given),-6.1% (inactive)
10,C1=CCC(c2ccccc2)CC1 (stereo not given),1.27% (inactive)
11,CCCCOC(=O)C(=O)OCCCC,-1.64% (inactive)
12,O=C(CN1CCN(Cc2ccc3c(c2)OCO3)CC1)N1c2ccccc2Sc2ccccc21,3.22% [at 35.3 µM] (inactive)
13,C[C@H](CCC(=O)NCC(=O)O)[C@H]1CC[C@H]2[C@@H]3[C@H](O)C[C@@H]4C[C@H](O)CC[C@]4(C)[C@H]3C[C@H](O)[C@]12C,-15% (inactive)
14,CNCc1ccccc1,-8.91% [at 35.3 µM] (inactive)
15,O=CO,-14.6% [at 6.97 µM] (inactive)
16,CCCCCCCCCCCCCCCC(=O)NCCO,1.26% [at 35.3 µM] (inactive)
17,CC(=O)Nc1ncc([N+](=O)[O-])s1,1.65% [at 35.3 µM] (inactive)
18,CC(=O)N1CCN(c2ccc(O)cc2)CC1,1.64% [at 35.3 µM] (inactive)
19,CCCOC(=O)CCCCC(=O)OCCC,2.27% (inactive)
20,Cc1cc(O)c2c(c1)C(=O)c1cccc(O)c1C2=O,16.3% [at 35.3 µM] (inactive)

row,SMILES,"activity change, negative = cytotoxicity"
1,CCOC(=O)C(C)(C)C,-8.47% (inactive)
2,Cc1nc2n(c(=O)c1CCN1CCC(C(=O)c3ccc(F)cc3)CC1)CCS2,-5.18% [at 35.3 µM] (inactive)
3,NS(=O)(=O)c1ccc(Cl)c(S(N)(=O)=O)c1,14.9% [at 35.3 µM] (inactive)
4,C/C=C(\C)C(=O)OCC/C=C\CC,9.11% (inactive)
5,O=c1[nH]c(=O)c2[nH]c(=O)[nH]c2[nH]1,-4.02% [at 6.97 µM] (inactive)
6,CN[C@@H]1[C@H](O)[C@H](NC)[C@H]2O[C@@]3(O)C(=O)C[C@@H](C)O[C@H]3O[C@@H]2[C@H]1O,3.87% [at 35.3 µM] (inactive)
7,CCC(=O)OCCC(C)CCC=C(C)C (stereo not given),-6.91% (inactive)
8,CC(C)C(=O)c1ccccc1,-0.128% (inactive)
9,CCN(CC)C(=O)C1CN2CCc3cc(OC)c(OC)cc3C2CC1OC(C)=O (stereo not given),4.35% [at 35.3 µM] (inactive)
10,CCC1COC(=O)O1 (stereo not given),0.719% (inactive)
11,CC(C)SCc1ccco1,5.54% [at 35.3 µM] (inactive)
12,O=C(O)c1c(Cl)ccc(Cl)c1Cl,2.5% (inactive)
13,CCN(CCO)c1cccc(C)c1,1.81% (inactive)
14,CN(C)CCOCCN(C)CCO,2.97% (inactive)
15,CC(C)(CO)[C@@H](O)C(=O)NCCCO,1.39% [at 35.3 µM] (inactive)
16,CCCCC(CC)COC(=O)c1ccccc1 (stereo not given),2.83% (inactive)
17,CC(=O)OCCCc1ccccc1,11.1% (inactive)
18,CCC(CO)CO,0.205% (inactive)
19,CCNC(=O)NCCCOc1cccc(CN2CCCCC2)c1,-5.31% [at 35.3 µM] (inactive)
20,Cn1c(=O)c2c(ncn2CC2OCCO2)n(C)c1=O,1.78% [at 35.3 µM] (inactive)
